An excerpt weighted towards active compounds, which were near 12% of everything screened.
WT yeast gro inh: growth inhibition of WT strain, primary screen, mitochondrial fusion inhibitor project, WT and mutant strains, chemical genetic; mitochondrial fusion phenotypic screen; inhibition, % at 10 µM; 190,000 compounds, 2.1% hits; in the data active means inhibition above about 58%; tested in S. cerevisiae
L major viab: Leishmania major promastigote growth inhibition, primary screen; Leishmania major promastigotes, resazurin fluorescence viability; inhibition, % at 10 µM; 200,000 compounds, 9% hits; AID 1063, 2008; in the data active means inhibition above about 50%;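 further: promastigotes grown with compound for 44 hours at 28 °C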
Arbovirus inh: antivirals against arbovirus infection, primary screen, cell-based, full library, 10K replicate subset. arbovirus infection cell-based antiviral screen. inhibition, % at 10 µM. 200,000 compounds, 0.37% hits; in the data active means inhibition above about 30%
CHOP inh: inhibitors of CHOP promoter induction, primary screen, cell-based, unfolded protein response, luciferase reporter; CHO-K1 CHOP-promoter luciferase, tunicamycin-induced, 15-18 h; inhibition, % at 10 µM; 220,000 compounds, 3.8% hits;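 active means compounds that reduced the stress-induced luciferase reporter signal by more than about 70% of percent inhibition, limit read from the data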;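 further: 0% = tunicamycin plus vehicle and 100% = wells without tunicamycin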
Active calls of the source: *; . = no result shown.

SMILES | WT yeast gro inh | L major viab | Arbovirus inh | CHOP inh
COc1ccc(N2CCN(C(=O)c3ccc4c(c3)[nH]c(=S)n3c5ccccc5nc43)CC2)cc1 | -5.5 | 4.2 | -11.5 | 73.1*
Cn1ccnc1C(=O)c1cc(SCC(=O)NCc2ccccc2)nc2ccccc12 | -5.7 | 12.5 | -8.8 | -2.6
O=C(N/N=C/c1ccc(Cl)c([N+](=O)[O-])c1)c1cc(-c2ccc3c4c(cccc24)CC3)n[nH]1 | . | . | . | 76.9*
Cc1ccc2nc(NC(=O)CSCC(=O)OCC(=O)c3ccccc3)sc2c1 | -6.0 | -4.7 | 6.9 | 71.5*
COc1ccccc1NC(=O)CSc1nnc(CCNC(=O)c2ccc(C)cc2)n1C | 8.6 | 2.8 | 2.0 | -1.4
CCSc1nnc(NC(=O)CSc2nc(CC)nc3c2c(=O)n(C)c(=O)n3C)s1 | 4.6 | -5.9 | 3.4 | 82.4*
COC(=O)[C@@H]1C[C@@]2(O)[C@@H](O)[C@@H](O)[C@@H](O)C[C@H]2N1CC(c1ccccc1)c1ccccc1 | . | . | . | 16.8
Cc1nc(SCC(=O)c2ccc(F)c(F)c2)[nH]c(=O)c1Oc1ccc(F)cc1 | . | . | . | -9.7
CCn1c2ccccc2c2cc(CNCc3ccc(OC)cc3OC)ccc21 | 83.6* | 80.8* | -32.6 | 53.2
O=C(Nc1nc(-c2ccc(S(=O)(=O)N3CCCCCC3)cc2)cs1)c1cccs1 | 4.8 | 22.3 | -5.9 | .
CC(C)=C1C2CCC1C1C(=O)N(c3nc(-c4ccccc4)c(C)s3)C(=O)C21 (centres undefined) | 58.8* | -8.0 | 16.2 | 45.3
CCCCc1c(CCC)c(=N)c2ccccc2n1C | -8.0 | 100.1* | 6.0 | 4.6
CCOC(=O)C1CCN(Cc2ccc(F)cc2)CC1 | -3.4 | 89.0* | -2.0 | 23.9
C/C=C/C(=O)N(CC)c1ccccc1C | 5.7 | . | -3.1 | 1.2
CCN1CCN(C(=O)CCc2nnc(CCCCc3ccccc3)o2)[C@@H](C)C1=O | -21.2 | -4.6 | 6.3 | 15.1
O=C(Nc1ccc(C(=O)O)cc1)/C(=C/c1cccc(Br)c1)NC(=O)c1ccco1 | -8.5 | -8.6 | 16.2 | -1.7
O=C(CCN1CCOCC1)c1ccc(Br)cc1 | -6.9 | 33.1 | -6.4 | -29.8
CC1(C)Cc2nc3nc(SCC(=O)NCCc4ccccc4)n(-c4ccccc4)c(=O)c3cc2CO1 | 1.7 | 4.8 | 2.1 | -4.9
C=CCNCCOCCSc1ccc(Cl)cc1 | 12.7 | 98.9* | -26.1 | 0.4
CCOC(=O)/C(=C/c1c2ccccc2cc2ccccc12)NC(=O)c1ccccc1 | 60.4* | 34.8 | -15.0 | 34.1
Clc1ccc(-n2ncc3c(NCC4CCCO4)ncnc32)cc1 (centres undefined) | 7.9 | -4.9 | -12.3 | 6.2
COc1ccc(/C=C(\C#N)C(=O)NCCc2ccccc2)cc1OCc1ccccc1 | 35.1 | 95.7* | -7.8 | -1.2
c1ccc(-n2c(-c3cccs3)nc3nc4ccccc4nc32)cc1 | -1.6 | -1.0 | -6.6 | -0.1
CC[N+]1=C(C)C(C)(C)c2cc(C)ccc21 | 31.2 | 47.2 | 4.1 | 73.6*
Cc1ccc(NC(=S)NCCN(C2CCCCC2)C2CCCC2)cc1C | 43.2 | 64.2* | -11.1 | 6.0
SMILES | WT yeast gro inh | L major viab | Arbovirus inh | CHOP inh
Clc1cc2nc[nH]c2cc1Cl | . | . | . | 13.9
CCCCN(C)CCC(=O)Nc1ccc(F)c(F)c1 | -5.6 | -2.7 | -2.8 | -13.0
CC(C)(C)CC(C)(C)N=C1NS(=O)(=O)c2cc([N+](=O)[O-])ccc21 | 0.1 | 100.3* | -11.6 | -19.0
COC(=O)C1=C(C)N=C2SC(C#N)=C(N)N2C1c1ccc(OCc2ccccc2)cc1 (centres undefined) | 26.4 | 97.7* | -37.3 | 88.5*
Cc1sc(NC(=O)Cc2ccc3c(c2)OCO3)nc1-c1ccc2c(c1)CCN2C(=O)c1ccc(F)cc1 | 32.5 | 86.5* | -4.5 | 57.4
COc1ccc2cc(CN(CCc3ccccc3)Cc3nnnn3CC3CCCO3)c(=O)[nH]c2c1 (centres undefined) | -7.2 | 99.6* | -6.7 | 7.6
Clc1ccc(CON/C=N/c2ncnc3sccc23)c(Cl)c1 | 4.4 | -4.5 | 4.7 | 49.9
CCN(CC)c1ccc(NC(=O)COC(=O)c2ccc3ccccc3n2)cc1 | -1.4 | 2.1 | 2.8 | 24.2
COc1ccc(-c2nc(-c3ccc(Br)o3)no2)cc1OC | -3.7 | -6.5 | 19.3 | 44.7
N#C/C(C(=O)N1CCOCC1)=c1/s/c(=C\c2ccccn2)c(=O)n1-c1ccccc1 | -4.8 | 1.2 | 2.1 | -10.1
C/C(=N\Nc1nc2ccccc2[nH]1)c1ccc(C)o1 | 6.2 | 65.0* | 14.5 | 5.8
COCCn1c(=S)[nH]c2cc(C(=O)N3CCN(c4ccccc4OC)CC3)ccc2c1=O | -15.4 | 9.6 | 9.0 | 1.2
Cc1sc(NC(=O)CSc2nnc(-c3ccccc3)o2)c(C#N)c1C | -13.5 | -0.7 | 13.8 | 54.3
Cc1c(O)ccc(-c2[nH]ncc2-c2nc3ccccc3s2)c1O | -7.5 | 15.6 | 13.1 | 44.0
O=C(NC(=O)N1CCN(c2ccc([N+](=O)[O-])cn2)CC1)c1c(Cl)cccc1Cl | . | . | . | -6.8
CCCCN(C)CCC(=O)Nc1ccc(C)cc1 | -4.8 | 90.0* | 4.9 | -15.1
Fc1ccc(NC(=S)N2N=CCC2c2ccccc2)cc1 (centres undefined) | 16.4 | 8.2 | -0.1 | -8.3
Cc1ccc(C(=O)Nc2cccc(C(F)(F)F)c2)cc1NC(=O)c1cnnc2ccccc12 | . | . | . | 89.2*
Cc1ccc(N2CCN(CC3CC=CCC3)CC2)cc1 (centres undefined) | 20.6 | 96.7* | 15.9 | 34.1
O=C(Nc1nc(-c2ccccn2)cs1)C1CC(=O)N(c2ccc3c(c2)OCCO3)C1 (centres undefined) | -3.5 | 100.1* | -15.7 | 42.0
COCCNC(=O)/C(C#N)=C/c1ccc(O)c([N+](=O)[O-])c1 | 2.8 | 2.7 | -1.3 | -32.5
O=C(CCc1ccccc1)NC(=S)Nc1cccc(Br)c1 | 58.8* | 34.2 | -10.7 | 71.8*
OCCCCNCc1ccc(OCc2ccccc2Cl)cc1 | 44.8 | 97.2* | -24.4 | -12.7
CC1(C)CC(=O)C2=C(C1)N=c1s/c(=C/c3ccc(F)c(F)c3)c(=O)n1C2c1ccc(F)cc1 (centres undefined) | 76.5* | 100.3* | -13.6 | -24.7
Clc1cc(Cl)c(OCc2nc(-c3ccccn3)no2)cc1Cl | 10.4 | -1.4 | -2.3 | 95.6*
SMILES | WT yeast gro inh | L major viab | Arbovirus inh | CHOP inh
O=C1/C(=C/N(C(=O)c2ccco2)c2ccc(Cl)cc2)Sc2ccccc21 | 4.4 | -7.3 | -12.1 | 88.4*
CCCN(CCC)S(=O)(=O)c1ccc(C(=O)Nc2nnc(-c3cc(OC)cc(OC)c3)o2)cc1 | 0.0 | 100.1* | -14.0 | 85.4*
Cc1cccc(OCCCC(=O)O)c1C | -9.4 | -1.0 | 1.2 | 70.3*
COC(=O)Cc1ccc(O)c(N)c1 | -6.2 | 2.8 | 0.0 | 13.3
CCCn1c(SCC(=O)NCc2ccccc2Cl)n[nH]c1=O | -17.6 | -1.3 | 1.9 | -4.1
CCN(CCNC(=O)C1CCN(Cc2nc(-c3ccc(Cl)cc3)oc2C)CC1)c1ccccc1 | 53.2 | 37.7 | -35.1 | 85.0*
CCCOc1ccc(C(=O)Nc2nc(C)c(Cc3ccc4c(c3)OCO4)s2)cc1 | 3.1 | 63.7* | -14.2 | 40.8
COc1ccccc1/C=N\N=C(\N)c1ccccn1 | -13.2 | 10.4 | -0.7 | -53.8
Clc1ccc(CSc2nnc(CNc3cccc(Cl)c3)o2)cc1 | 80.9* | 17.8 | -30.2 | 93.1*

Source: PubChem
